# Measurements published in PubChem BioAssay AID488841 (Sanford-Burnham Center for Chemical Genomics, 2010).
# The whole screen tested about 1,400 compounds, of which about 380 (27%) were called active.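 Rule for the calls: active = mean inhibition above 50% across duplicate retests at 10 µM; inactive = the rest.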 The list shows a part of the results.
# Test: inhibition of NALP1/ASC/caspase-1 reporter signal in yeast, confirmation, NALP1 inhibitor project, S. cerevisiae, luminescence, single concentration (AID 488841);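 note: plate controls were DMSO in galactose medium for no effect and cells in plain SD medium for full effect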
# Conditions: S. cerevisiae NALP1/ASC/Caspase-1 reporter, beta-gal luminescence; at 10 µM; hits give high values
row,SMILES,inhibition
1,COc1ccc(CNCCC(c2ccc(F)cc2)c2ccc(OC)cc2)cc1 (centres undefined),65.8% (active)
2,O=C(NCc1ccc(F)cc1)c1cc(-c2ccco2)on1,33% (inactive)
3,COC(=O)/C=C\C(=O)Nc1cccc([N+](=O)[O-])c1,51.5% (active)
4,Cc1ccc(C(=O)Nc2ccc3nc(C)sc3c2)s1,77% (active)
5,C/C(=N\NC(=O)c1c[nH]c2ccccc12)c1ccco1,26.3% (inactive)
6,O=C(CN1CCCCC1)Nc1nc(-c2ccc(F)c(F)c2)cs1,43.3% (inactive)
7,Cc1cccc(NCc2nc3ccccc3n2C)c1,66% (active)
8,CC(C)Oc1ccc(Cc2cnc(N)nc2N)cc1,9.95% (inactive)
9,O=C(c1ccc(Br)o1)N(c1ccccn1)C1CCCCC1,41.8% (inactive)
10,CC(=O)n1cc(-c2ccncc2)c2ccccc21,46.6% (inactive)
11,Cc1cccc(N2Cc3ccccc3C2=NC(=O)c2ccc(Cl)nc2)c1,26.5% (inactive)
12,CCc1oc2ccccc2c1C(=O)CCN1CCCCC1,37.6% (inactive)
13,Cc1c(C(=O)N2CCOCC2)[nH]c2ccc(OCc3ccccc3)cc12,29.4% (inactive)
14,CNC(=O)c1nnsc1S(=O)c1ccc(Cl)cc1 (centres undefined),88.7% (active)
15,Cc1cc(C)cc(NS(=O)(=O)c2ccc(NC(=S)Nc3ccccc3)cc2)c1,26.1% (inactive)
16,COc1ccc(C2=C/C(=C/c3cccnc3)C(=O)O2)cc1OC,40.3% (inactive)
17,CCN(CC)S(=O)(=O)c1ccc2oc(C(=O)NC3CCCc4ccccc43)c(C)c2c1 (centres undefined),4.35% (inactive)
18,CCn1c(SCC(=O)Nc2ccc3c(c2)OCO3)nnc1-c1cnccn1,36.9% (inactive)
19,COc1cc(NC(C)CCCN)c2ncccc2c1Oc1ccccc1 (centres undefined),25.8% (inactive)
20,COc1cc(/C=C(\NC(C)=O)C(=O)Nc2cccc(O)c2)ccc1OC(C)=O,28.1% (inactive)
21,COC(=O)C1=C(C)NC(C)=C(C(=O)OC)C1c1ccc(OC(=O)c2oc3ccccc3c2C)c(OC)c1,10.6% (inactive)
22,O=C(NC1CCCC1)c1ccc(CN2CCOCC2)cc1,33.8% (inactive)

row,SMILES,inhibition
1,CCCCn1cnc2c1c(=O)[nH]c(=O)n2CCCC,21.8% (inactive)
2,O=C1c2ccccc2-c2cccc(NS(=O)(=O)c3ccc(C(F)(F)F)cc3)c21,23.4% (inactive)
3,O=C(O)CCCCc1nc2ccccc2s1,14.6% (inactive)
4,Cc1cc(C)cc(NS(=O)(=O)c2ccc(NC(=O)C3CCCCC3C(=O)O)cc2)c1 (centres undefined),35.4% (inactive)
5,CCn1nc(C)cc1Nc1ccccc1,22.3% (inactive)
6,CCOCCCn1c(=NC(C)=O)c(C(=O)OCC)cc2c(=O)n3ccccc3nc21,23.1% (inactive)
7,CS(=O)(=O)N(Cc1ccccc1)c1ccc(C(=O)Nc2cccnc2)cc1,19.7% (inactive)
8,COc1cc(Cc2cnc(N)nc2N)cc(OC)c1OC,24.9% (inactive)
9,O=C(c1ccccc1)c1ccc(OCC(O)CNC2CCCc3ccccc32)cc1 (centres undefined),32.6% (inactive)
10,COc1cccc(/C=N/NC(=O)CNC(=O)C2COc3ccccc3O2)c1O (centres undefined),41% (inactive)
11,CCCCCOc1ccc(Br)cc1/C(C)=N/NC1=NCCN1,51.2% (active)
12,c1ccc(-c2cccc(-c3ccccn3)n2)nc1,86.2% (active)
13,CC1(C)CC(=O)C2=C(C1)OC(N)=C([N+](=O)[O-])C2c1cccs1 (centres undefined),42.5% (inactive)
14,COC(=O)c1cc(OC)c(OC)cc1NC(=S)N1CCN(c2ccccc2)CC1,30% (inactive)
15,COc1ccc(-c2cn3cccnc3n2)cc1Br,78.5% (active)
16,CC(=O)OCC(=O)[C@H]1CC[C@H]2[C@@H]3CC=C4C[C@@H](O)CC[C@]4(C)[C@H]3CC[C@]12C,4.15% (inactive)
17,O=c1c(Br)c(N2CCCC2)cnn1-c1ccccc1,41.4% (inactive)
18,CCCOc1ccc(C(=O)NC(C)C(=O)O)cc1 (centres undefined),29.1% (inactive)
19,Cc1ccc2nc(N(CCCN(C)C)C(=O)c3sc4ccccc4c3Cl)sc2c1,53.6% (active)
20,Cc1cccc(Cn2c(C(C)(C)C)cc3cccnc32)c1,26% (inactive)
21,O=C(Nc1ccc(Br)c(Cl)c1)C1CC1,56.2% (active)
22,CC1CCN(c2nc(CN3CCCCC3)nc3scc(-c4ccccc4)c23)CC1,65.5% (active)

row,SMILES,inhibition
1,Cc1cccc(OCCCSc2nc3ccc(C)cc3[nH]2)c1,56.4% (active)
2,CC1CCCCN1C(=S)NCCc1ccccc1 (centres undefined),47.7% (inactive)
3,Cc1ccc(C(=O)NCCc2cccc(Cl)c2)cc1[N+](=O)[O-],53.2% (active)
4,CCOc1ccc(C(=O)C(CN2CCOCC2)c2ccccc2)cc1 (centres undefined),51.9% (active)
5,COCCn1c(SCC(=O)NC(=O)NC(C)(C)C)nc2ccccc21,27.5% (inactive)
6,COc1cc(C2Nc3ccccc3C(=O)N2c2ccccc2)ccc1O (centres undefined),27.3% (inactive)
7,O=C(CSc1nc(-c2ccccc2)cs1)Nc1cccc([N+](=O)[O-])c1,47.1% (inactive)
8,O=C1/C(=C\c2cccnc2)CN(Cc2ccccc2)C/C1=C\c1cccnc1,22.2% (inactive)
9,COc1ccc(-c2nc3cnccn3c2Nc2ccc(C)cc2)cc1,38.7% (inactive)
10,CC1(C)CC(=O)c2c(-c3cccs3)n[nH]c2C1,38.8% (inactive)
11,CC(C)CC(=O)N1CCN(c2ccc([N+](=O)[O-])cc2Cl)CC1,37.5% (inactive)
12,Cc1cc(C)c([C@@H]2C[C@H]3CN(C4CCCC4)C(=O)[C@]34CCCN24)c(-n2cccn2)c1,28.9% (inactive)
13,COc1ccc(CNc2cccc(F)c2)cc1Br,62% (active)
14,COc1cccc(/C=N/NC(=O)CCc2c(C)n[nH]c2C)c1,25.8% (inactive)
15,C=C(C)C(=O)Nc1cccc(C(C)=O)c1,10.3% (inactive)
16,COc1ccc(C(=O)NC(=S)Nc2ccccc2N2CCCCC2)cc1[N+](=O)[O-],51.9% (active)
17,Cc1ccc(CN(C(=O)CNC(=O)c2cccs2)C(C(=O)NCC2CCCO2)c2ccccc2)cc1 (centres undefined),20.4% (inactive)
18,O=C(CCl)Nc1cc(-c2ccccc2)nn1-c1ccccc1,68.9% (active)
19,CC1Cc2ccccc2N1CC(=O)Nc1ccc2c(c1)OC(F)(F)O2 (centres undefined),30.3% (inactive)
20,COC(=O)c1ccccc1NC(=O)C1CCN(C(=O)c2cc(OC)cc(OC)c2)CC1,20.4% (inactive)
